PubChem BioAssay (EPA / NIEHS)
Results filed as inconclusive are left out. Active and inactive are the calls of the source. How the source made its calls, unless noted: active means hit-call score of the fitted dose curve at least 0.9, where 1 is the maximum; inactive means score below 0.9.

Assays:
[1] = ATG_TCF_b_cat_CIS: Attagene CIS-FACTORIAL HepG2 Assay for human T-Cell-Factor with beta-catenin (TCF/b-cat) (AID 2282965); conditions: HepG2 TCF/beta-catenin cis-reporter transcription, actives raise or lower the signal
Method in brief: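 Cells of the HepG2 line carry transiently transfected reporter units whose promoters respond to endogenous factors. Twenty-four hours post-dosing, reporter mRNA induction is measured by fluorescent RT-PCR and capillary electrophoresis, with DMSO as baseline.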

[2] = ATG_TAL_CIS: Attagene CIS-FACTORIAL HepG2 Assay for human TAL Basal Promoter (AID 2282966); conditions: HepG2 Attagene cis-factorial TAL promoter reporter; actives raise or lower the signal;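 further: background control endpoint measuring basal TAL promoter reporter mRNA not a specific factor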
Method in brief: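 HepG2, transient MRTU transfection, 24 h compound exposure; RNA → oligo(dT) RT → PCR → 6-FAM primer extension → HpaI digest → CE fluorescence. Bidirectional curve fit vs DMSO. Background-control readout.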

[3] = ATG_TGFb_CIS: Attagene CIS-FACTORIAL HepG2 Assay for human Transforming Growth Factor (TGF) (AID 2282967); conditions: HepG2 Attagene CIS TGFb reporter, mRNA transcription; actives raise or lower the signal
Method in brief: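 Transient MRTU transfection of HepG2 (FuGene 6). Dose 24 h. TriZol RNA, oligo(dT) RT, PCR, 6-FAM primer extension, HpaI cut, CE. Bidirectional fit, DMSO = baseline.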

[4] = ATG_VDRE_CIS: Attagene CIS-FACTORIAL HepG2 Assay for human Vitamin D Receptor Element (VDRE) (AID 2282968); conditions: HepG2 VDRE cis-reporter transcription, actives raise or lower the signal
Method in brief: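 Compounds were applied for 24 h to HepG2 cells transfected with promoter-regulated reporter units. Total RNA was reverse-transcribed, and reporter amplicons were fluorescently labelled and sized by capillary electrophoresis.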

[5] = biological target: Steroid hormone receptor ERR1 (Homo sapiens) (UniProt P11474); experiment: ATG_ERRa_TRANS: Attagene TRANS-FACTORIAL HepG2 Assay for human Estrogen-Related Receptor alpha (ERRa) (AID 2282971; active means hit-call score of the fitted dose curve at least 0.9, where 1 is the maximum); conditions: HepG2 Attagene TRANS reporter, ERRa transactivation
Method in brief: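 Transfected HepG2, 24 h dosing, ERRa-Gal4 chimera driving GAL4-UAS reporter. Readout: reporter mRNA via RT-PCR plus capillary electrophoresis (fluorescence). Positive direction vs DMSO control.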

[6] = biological target: X-box-binding protein 1 (Homo sapiens) (UniProt P17861); experiment: ATG_Xbp1_CIS: Attagene CIS-FACTORIAL HepG2 Assay for human X-box Binding Protein 1 (XBP1) (AID 2282972); conditions: HepG2 XBP1 cis-element reporter, Attagene multiplex; actives raise or lower the signal
Method in brief: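 Multiplexed cis-reporter readout in transfected HepG2 liver cells. Exposure lasted 24 hours. Activity in either direction was fitted against DMSO as negative control and baseline.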

[7] = ATG_GAL4_TRANS: Attagene TRANS-FACTORIAL HepG2 Assay for GAL4 (Internal Marker) (AID 2282976; active means hit-call score of the fitted dose curve at least 0.9, where 1 is the maximum); conditions: HepG2 Attagene TRANS GAL4 internal marker reporter
Method in brief: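 RT-PCR/capillary electrophoresis readout of reporter mRNA. HepG2, transient MRTU transfection (GAL4-UAS reporters), 24 h compound exposure. Background-control endpoint, positive direction vs DMSO baseline.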

[8] = biological target: Glucocorticoid receptor (Homo sapiens) (UniProt P04150); experiment: ATG_GR_TRANS: Attagene TRANS-FACTORIAL HepG2 Assay for human Glucocorticoid Receptor (GR) (AID 2282978; active means hit-call score of the fitted dose curve at least 0.9, where 1 is the maximum;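 further: activators score as hits since higher reporter transcript over DMSO is fitted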); conditions: HepG2 Attagene TRANS GR reporter, mRNA transcription
Method in brief: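 Exogenous NR-GAL4 fusion activity was assessed through induced GAL4-UAS reporter transcripts in transfected human HepG2 cells, quantified after 24 h by RT-PCR and fluorescent capillary electrophoresis with DMSO as baseline.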

[9] = biological target: Oxysterols receptor LXR-beta (Homo sapiens) (UniProt P55055); experiment: ATG_LXRb_TRANS: Attagene TRANS-FACTORIAL HepG2 Assay for human Liver X Receptor beta (LXRb) (AID 2282981; active means hit-call score of the fitted dose curve at least 0.9, where 1 is the maximum); conditions: HepG2 Attagene TRANS GAL4-LXRb reporter, mRNA
Method in brief: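 Multiplexed reporter assay, HepG2, 24 h dosing. Fluorescence of labelled RT-PCR products after capillary electrophoresis gives transcript level; positive fitting direction relative to DMSO.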

[10] = biological target: Hepatocyte nuclear factor 4-alpha (Homo sapiens) (UniProt P41235); experiment: ATG_HNF4a_TRANS: Attagene TRANS-FACTORIAL HepG2 Assay for human Hepatocyte Nuclear Factor 4 alpha (HNF4a) (AID 2282982; active means hit-call score of the fitted dose curve at least 0.9, where 1 is the maximum); conditions: HepG2 HNF4a transactivation reporter, mRNA readout
Method in brief: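 Endpoint reflects transcriptional activation of a GAL4-UAS reporter by an HNF4a-GAL4 chimera in transfected HepG2 cells, 24 h post-dosing. Fluorescence from RT-PCR products separated by capillary electrophoresis; DMSO baseline.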

[11] = ATG_M_06_TRANS: Attagene TRANS-FACTORIAL HepG2 Assay for M06 Transcription Factor (Internal Marker) (AID 2282983; active means hit-call score of the fitted dose curve at least 0.9, where 1 is the maximum); conditions: HepG2 Attagene TRANS M06 internal marker reporter
Method in brief: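 Read-out: fluorescent reporter cDNA fragments resolved by capillary electrophoresis after RT-PCR and HpaI cut. Source cells were HepG2 carrying transfected multi-reporter GAL4 constructs, dosed 24 h. Increase over DMSO control analysed.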

[12] = biological target: Transcriptional activator Myb (Homo sapiens) (UniProt P10242); experiment: ATG_Myb_CIS: Attagene CIS-FACTORIAL HepG2 Assay for human Myeloblastosis (Myb) Proto-Oncogene Transcription Factor (AID 2282986); conditions: HepG2 Attagene CIS-FACTORIAL Myb reporter transcription; actives raise or lower the signal
Method in brief: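 In this HepG2 transient-transfection format, cis-regulated reporter mRNA is quantified 24 h post-dosing by RT-PCR with capillary electrophoresis, fitted bidirectionally to DMSO baseline.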

[13] = biological target: Estrogen receptor (Homo sapiens) (UniProt P03372); experiment: ATG_ERa_TRANS: Attagene TRANS-FACTORIAL HepG2 Assay for human Estrogen Receptor alpha (ERa) (AID 2282970; active means hit-call score of the fitted dose curve at least 0.9, where 1 is the maximum); conditions: HepG2 Attagene TRANS ERa GAL4 reporter, mRNA
Method in brief: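 Reporter mRNA induction after 24 hours, detected by fluorescent RT-PCR and capillary electrophoresis, gives the read-out. Cells are HepG2 transiently transfected with GAL4-UAS reporter transcription units responding to chimeric NR-Gal4. Activity is taken as gain of signal over DMSO baseline.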

[14] = biological target: Bile acid receptor (Homo sapiens) (UniProt Q96RI1); experiment: ATG_FXR_TRANS: Attagene TRANS-FACTORIAL HepG2 Assay for Farnesoid X Receptor (FXR) (AID 2282979; active means hit-call score of the fitted dose curve at least 0.9, where 1 is the maximum;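 further: hits raise reporter mRNA above DMSO so AC50 marks FXR activation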); conditions: HepG2 Attagene TRANS FXR-GAL4 reporter transcription
Method in brief: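 Read-out: fluorescent reporter transcripts quantified by capillary electrophoresis after RT-PCR of total RNA. Source cells were HepG2 transiently carrying chimeric NR-GAL4 plus GAL4-UAS reporter units, dosed 24 h. Activity fitted upward relative to DMSO baseline.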

[15] = ATG_M_32_TRANS: Attagene TRANS-FACTORIAL HepG2 Assay for M32 Transcription Factor (Internal Marker) (AID 2282984; active means hit-call score of the fitted dose curve at least 0.9, where 1 is the maximum;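 further: transcript level of a background control reporter unit measured by RT-PCR and capillary electrophoresis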); conditions: HepG2 Attagene TRANS M32 internal marker reporter
Method in brief: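 Internal-marker readout from a multiplexed transcription reporter panel. HepG2 cells were transfected with GAL4-UAS reporter units, treated 24 hours, and reporter transcript levels determined by fluorescence after RT-PCR and capillary separation.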

[16] = biological target: Nuclear receptor subfamily 4 group A member 2 (Homo sapiens) (UniProt P43354); experiment: ATG_NURR1_TRANS: Attagene TRANS-FACTORIAL HepG2 Assay for human Nuclear Receptor Related Protein 1 (NURR1) (AID 2282985; active means hit-call score of the fitted dose curve at least 0.9, where 1 is the maximum); conditions: HepG2 Attagene TRANS reporter, mRNA readout
Method in brief: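 Endpoint: reporter mRNA increase relative to DMSO. HepG2 cells transfected with reporter units, treated 24 h; RNA processed by RT-PCR, labelling, HpaI digestion and capillary electrophoresis.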

[17] = biological target: Oxysterols receptor LXR-alpha (Homo sapiens) (UniProt Q13133); experiment: ATG_LXRa_TRANS: Attagene TRANS-FACTORIAL HepG2 Assay for human Liver X Receptor alpha (LXRa) (AID 2282980; active means hit-call score of the fitted dose curve at least 0.9, where 1 is the maximum); conditions: HepG2 Attagene TRANS reporter, LXRa transactivation
Method in brief: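 Read-out: reporter transcript levels by RT-PCR plus capillary electrophoresis, fluorescence intensity. Transiently transfected HepG2, exogenous NR-GAL4 chimera, GAL4-UAS reporters; 24 h compound exposure. Activity = increase over DMSO negative control.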

[18] = ATG_M_19_TRANS: Attagene TRANS-FACTORIAL HepG2 Assay for M19 Transcription Factor (Internal Marker) (AID 2282974; active means hit-call score of the fitted dose curve at least 0.9, where 1 is the maximum); conditions: HepG2 Attagene TRANS-FACTORIAL M19 internal marker reporter
Method in brief: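 Using RT-PCR and capillary electrophoresis, reporter mRNA from transiently transfected human HepG2 cells was quantified following 24 h exposure; activity was fitted in the positive direction against DMSO.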

[19] = biological target: Estrogen-related receptor gamma (Homo sapiens) (UniProt P62508); experiment: ATG_ERRg_TRANS: Attagene TRANS-FACTORIAL HepG2 Assay for human Estrogen-Related Receptor gamma (ERRg) (AID 2282977; active means hit-call score of the fitted dose curve at least 0.9, where 1 is the maximum;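 further: hits increase reporter signal over DMSO so potencies reflect activators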); conditions: HepG2 Attagene TRANS reporter, ERRg transactivation
Method in brief: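 Induction of reporter transcripts through a chimeric NR-Gal4 protein is quantified in transfected human HepG2 liver cells after 24 h chemical exposure, using RT-PCR with capillary electrophoresis detection and DMSO as baseline.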

Measured: AC50

Chain of Bile acid receptor (Homo sapiens) (Q96RI1 whole entry, looked up, the tested form may be a part): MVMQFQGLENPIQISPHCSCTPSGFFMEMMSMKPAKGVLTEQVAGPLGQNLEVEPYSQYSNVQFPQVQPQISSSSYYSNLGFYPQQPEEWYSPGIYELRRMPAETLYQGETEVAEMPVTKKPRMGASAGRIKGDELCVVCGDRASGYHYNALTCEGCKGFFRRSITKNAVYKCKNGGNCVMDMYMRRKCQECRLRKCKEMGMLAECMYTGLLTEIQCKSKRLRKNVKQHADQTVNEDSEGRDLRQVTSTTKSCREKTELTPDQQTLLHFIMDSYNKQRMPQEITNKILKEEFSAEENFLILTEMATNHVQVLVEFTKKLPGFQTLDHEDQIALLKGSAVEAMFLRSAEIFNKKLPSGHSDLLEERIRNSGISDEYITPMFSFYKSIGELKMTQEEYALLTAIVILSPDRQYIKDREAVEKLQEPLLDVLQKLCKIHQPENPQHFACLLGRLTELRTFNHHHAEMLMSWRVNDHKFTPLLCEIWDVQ
Chain of Hepatocyte nuclear factor 4-alpha (Homo sapiens) (P41235 whole entry, looked up, the tested form may be a part): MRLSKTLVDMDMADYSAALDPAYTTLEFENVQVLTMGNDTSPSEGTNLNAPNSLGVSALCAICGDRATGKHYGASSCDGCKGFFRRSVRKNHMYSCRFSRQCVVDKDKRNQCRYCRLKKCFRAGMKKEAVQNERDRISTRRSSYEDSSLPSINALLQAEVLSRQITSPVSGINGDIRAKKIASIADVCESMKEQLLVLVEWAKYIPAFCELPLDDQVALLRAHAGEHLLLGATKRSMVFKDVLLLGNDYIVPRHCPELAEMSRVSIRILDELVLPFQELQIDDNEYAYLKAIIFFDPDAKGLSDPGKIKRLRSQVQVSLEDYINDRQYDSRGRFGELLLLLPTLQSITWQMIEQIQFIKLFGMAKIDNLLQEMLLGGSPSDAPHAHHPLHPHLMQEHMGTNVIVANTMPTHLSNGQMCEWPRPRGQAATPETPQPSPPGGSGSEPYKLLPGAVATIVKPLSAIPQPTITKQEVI
Chain of X-box-binding protein 1 (Homo sapiens) (P17861 whole entry, looked up): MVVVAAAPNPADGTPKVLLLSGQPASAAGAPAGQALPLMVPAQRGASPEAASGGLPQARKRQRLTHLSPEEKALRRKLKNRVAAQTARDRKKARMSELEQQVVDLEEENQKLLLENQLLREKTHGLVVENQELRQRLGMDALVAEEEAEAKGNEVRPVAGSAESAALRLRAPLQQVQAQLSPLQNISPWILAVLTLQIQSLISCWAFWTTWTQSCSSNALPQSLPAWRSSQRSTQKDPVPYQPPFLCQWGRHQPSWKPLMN
Chain of Glucocorticoid receptor (Homo sapiens) (P04150 whole entry, looked up, the tested form may be a part): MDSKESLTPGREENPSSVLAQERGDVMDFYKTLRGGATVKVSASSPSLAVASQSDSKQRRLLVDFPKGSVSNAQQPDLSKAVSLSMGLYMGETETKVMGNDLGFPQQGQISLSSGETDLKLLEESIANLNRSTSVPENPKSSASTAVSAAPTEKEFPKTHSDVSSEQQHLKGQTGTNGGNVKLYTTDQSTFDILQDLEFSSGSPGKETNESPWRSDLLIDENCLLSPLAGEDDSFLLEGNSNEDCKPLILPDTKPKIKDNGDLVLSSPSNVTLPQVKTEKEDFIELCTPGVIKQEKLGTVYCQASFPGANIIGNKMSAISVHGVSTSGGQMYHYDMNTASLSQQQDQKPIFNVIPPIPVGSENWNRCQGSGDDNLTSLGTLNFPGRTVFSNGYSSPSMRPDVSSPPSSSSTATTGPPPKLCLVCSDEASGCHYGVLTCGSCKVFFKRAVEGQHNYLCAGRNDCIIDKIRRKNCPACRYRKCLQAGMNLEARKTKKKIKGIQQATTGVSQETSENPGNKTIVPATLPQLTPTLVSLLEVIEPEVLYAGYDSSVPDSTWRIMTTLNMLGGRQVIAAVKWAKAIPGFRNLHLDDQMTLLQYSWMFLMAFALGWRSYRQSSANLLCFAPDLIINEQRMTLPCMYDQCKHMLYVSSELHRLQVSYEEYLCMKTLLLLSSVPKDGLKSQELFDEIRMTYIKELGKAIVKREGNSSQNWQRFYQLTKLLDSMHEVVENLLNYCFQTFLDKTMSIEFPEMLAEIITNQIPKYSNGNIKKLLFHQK
Chain of Nuclear receptor subfamily 4 group A member 2 (Homo sapiens) (P43354 whole entry, looked up): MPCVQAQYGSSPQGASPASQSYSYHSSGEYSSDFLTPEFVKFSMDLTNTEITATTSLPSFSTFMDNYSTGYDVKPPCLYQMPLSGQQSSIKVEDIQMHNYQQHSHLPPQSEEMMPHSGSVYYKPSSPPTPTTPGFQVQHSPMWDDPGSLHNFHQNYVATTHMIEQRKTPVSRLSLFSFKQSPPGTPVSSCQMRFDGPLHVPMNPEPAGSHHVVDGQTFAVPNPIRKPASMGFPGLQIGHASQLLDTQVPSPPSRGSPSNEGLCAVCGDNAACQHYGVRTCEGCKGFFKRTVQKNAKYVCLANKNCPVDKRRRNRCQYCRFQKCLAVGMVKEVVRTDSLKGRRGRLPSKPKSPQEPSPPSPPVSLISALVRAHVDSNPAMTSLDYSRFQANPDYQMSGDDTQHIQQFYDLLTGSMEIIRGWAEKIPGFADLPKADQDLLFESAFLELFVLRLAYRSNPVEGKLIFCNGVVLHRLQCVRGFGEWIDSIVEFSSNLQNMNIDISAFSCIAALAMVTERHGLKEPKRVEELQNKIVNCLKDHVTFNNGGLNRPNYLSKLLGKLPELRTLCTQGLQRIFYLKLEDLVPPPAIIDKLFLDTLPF
Chain of Estrogen-related receptor gamma (Homo sapiens) (P62508 whole entry, looked up, the tested form may be a part): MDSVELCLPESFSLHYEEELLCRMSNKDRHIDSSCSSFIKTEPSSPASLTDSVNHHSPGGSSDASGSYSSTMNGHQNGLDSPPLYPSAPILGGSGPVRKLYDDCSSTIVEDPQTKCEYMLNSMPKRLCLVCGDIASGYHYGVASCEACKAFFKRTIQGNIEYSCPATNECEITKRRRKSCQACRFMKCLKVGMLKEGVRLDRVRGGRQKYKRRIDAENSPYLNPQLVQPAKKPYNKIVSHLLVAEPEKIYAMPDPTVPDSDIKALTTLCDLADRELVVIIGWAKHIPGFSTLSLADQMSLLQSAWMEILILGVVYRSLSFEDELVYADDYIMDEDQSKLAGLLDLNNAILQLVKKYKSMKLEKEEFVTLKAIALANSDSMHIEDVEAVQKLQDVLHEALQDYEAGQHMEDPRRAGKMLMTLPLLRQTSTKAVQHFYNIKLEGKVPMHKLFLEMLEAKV
Chain of Transcriptional activator Myb (Homo sapiens) (P10242 whole entry, looked up): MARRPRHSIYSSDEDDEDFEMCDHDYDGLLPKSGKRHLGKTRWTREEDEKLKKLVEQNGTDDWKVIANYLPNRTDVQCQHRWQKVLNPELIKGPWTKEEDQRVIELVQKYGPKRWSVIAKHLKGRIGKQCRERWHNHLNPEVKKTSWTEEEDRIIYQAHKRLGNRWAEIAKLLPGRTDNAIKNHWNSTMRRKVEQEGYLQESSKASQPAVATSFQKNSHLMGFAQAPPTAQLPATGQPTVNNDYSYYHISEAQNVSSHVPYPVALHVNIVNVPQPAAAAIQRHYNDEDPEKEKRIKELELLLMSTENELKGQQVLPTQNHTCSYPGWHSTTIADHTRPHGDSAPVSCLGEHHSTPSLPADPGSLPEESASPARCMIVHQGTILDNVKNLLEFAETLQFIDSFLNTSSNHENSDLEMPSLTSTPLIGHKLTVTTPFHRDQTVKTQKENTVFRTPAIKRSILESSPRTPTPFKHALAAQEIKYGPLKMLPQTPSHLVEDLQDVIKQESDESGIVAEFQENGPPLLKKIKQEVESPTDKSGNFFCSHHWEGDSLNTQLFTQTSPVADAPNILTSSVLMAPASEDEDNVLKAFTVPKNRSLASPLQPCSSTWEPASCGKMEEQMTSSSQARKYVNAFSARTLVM
Chain of Steroid hormone receptor ERR1 (Homo sapiens) (P11474 whole entry, looked up, the tested form may be a part): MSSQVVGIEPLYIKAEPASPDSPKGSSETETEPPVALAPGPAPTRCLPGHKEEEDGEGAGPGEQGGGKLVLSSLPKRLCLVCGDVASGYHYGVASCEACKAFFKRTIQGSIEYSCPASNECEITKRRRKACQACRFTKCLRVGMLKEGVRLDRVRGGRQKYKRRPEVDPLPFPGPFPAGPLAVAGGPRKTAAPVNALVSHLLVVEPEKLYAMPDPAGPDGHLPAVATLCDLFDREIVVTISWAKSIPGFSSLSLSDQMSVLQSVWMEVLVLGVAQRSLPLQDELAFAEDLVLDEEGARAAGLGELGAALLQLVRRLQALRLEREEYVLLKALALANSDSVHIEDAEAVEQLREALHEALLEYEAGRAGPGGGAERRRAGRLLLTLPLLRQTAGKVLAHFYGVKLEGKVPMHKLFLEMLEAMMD
Chain of Oxysterols receptor LXR-beta (Homo sapiens) (P55055 whole entry, looked up, the tested form may be a part): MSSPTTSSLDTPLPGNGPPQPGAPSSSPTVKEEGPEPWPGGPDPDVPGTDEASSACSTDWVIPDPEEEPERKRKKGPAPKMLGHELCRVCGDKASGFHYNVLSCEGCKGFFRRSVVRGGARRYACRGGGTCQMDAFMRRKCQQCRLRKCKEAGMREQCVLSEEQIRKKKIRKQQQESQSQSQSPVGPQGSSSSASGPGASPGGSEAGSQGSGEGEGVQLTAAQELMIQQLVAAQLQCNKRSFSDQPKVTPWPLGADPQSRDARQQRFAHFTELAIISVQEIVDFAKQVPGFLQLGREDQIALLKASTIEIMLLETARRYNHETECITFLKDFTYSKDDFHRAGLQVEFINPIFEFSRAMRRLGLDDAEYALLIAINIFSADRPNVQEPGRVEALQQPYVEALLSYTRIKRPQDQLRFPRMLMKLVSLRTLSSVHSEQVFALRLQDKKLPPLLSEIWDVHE

CCCCOC(=O)C(C)OC(=O)CCC (configuration not stated)
not listed: [13] | [14] | [15] | [16] | [17] | [18] | [19]
inactive: all other assays above

C=C/C(C)=C/C/C=C(\C)CCC=C(C)C
not listed: [5] | [7] | [9] | [10] | [17] | [18] | [19]
inactive: all other assays above

C[C@H](CCC(=O)O)[C@H]1CC[C@H]2[C@@H]3CC[C@@H]4C[C@H](O)CC[C@]4(C)[C@H]3CC[C@]12C
inactive: [2] | [6] | [8] | [17] | [15] | [12]
active: [1] 35.1 µM | [3] 43 µM | [4] 17.7 µM | [13] 26.3 µM | [16] 27.7 µM

CCCCN(CCO)CCO
inactive: [1] | [2] | [3] | [4] | [13] | [6] | [10] | [11] | [12]

CCCCCC1C(=O)CCC1CC(=O)OC (configuration not stated)
inactive: [1] | [2] | [3] | [4] | [13] | [6] | [9] | [11] | [16] | [12]

CCOc1ccc(NC(C)=O)cc1
not listed: [5] | [9] | [11] | [13] | [14] | [16]
inactive: all other assays above

c1coc(CNc2ncnc3nc[nH]c23)c1
not listed: [5] | [7] | [14] | [17] | [18] | [19]
inactive: all other assays above

CCCO[Si](OCCC)(OCCC)OCCC
not listed: [5] | [7] | [9] | [10] | [14] | [17] | [18] | [19]
inactive: all other assays above

CCCCCCCCCCCCOCCOS(=O)(=O)O
inactive: [1] | [2] | [3] | [4] | [5] | [6] | [9] | [15] | [16] | [12]

Nc1ccc(O)c(N)c1
not listed: [8] | [10] | [11] | [13] | [14]
inactive: all other assays above

CC1=CC[C@@H](C(C)(C)O)CC1
not listed: [5] | [7] | [8] | [14] | [15] | [16] | [18] | [19]
inactive: all other assays above

C=C(C)C(=O)OCCOCCOC(=O)C(=C)C
not listed: [5] | [8] | [9] | [10] | [13] | [14] | [16] | [17]
inactive: all other assays above

NC(=O)c1cccnc1
not listed: [5] | [7] | [9] | [11] | [15] | [17] | [18] | [19]
inactive: all other assays above

CCCCCCCOC(C)=O
active: [13] 17.6 µM
inactive: [1] | [2] | [3] | [4] | [6] | [11] | [15] | [16] | [12]

CC(C)(O)CCc1ccccc1
not listed: [5] | [7] | [15] | [17] | [18] | [19]
inactive: all other assays above

CC1=CC(O)CC(C)(C)C1 (configuration not stated)
not listed: [10] | [11] | [13] | [14] | [16] | [18] | [19]
inactive: all other assays above

CCCc1ccc(O)cc1
inactive: [1] | [2] | [3] | [4] | [6] | [8] | [14] | [9] | [16] | [12]
active: [13] 12 µM

OCCCO
inactive: [1] | [2] | [3] | [4] | [6] | [8] | [10] | [16] | [12]

COC(=O)c1ccc(C(=O)OC)cc1
not listed: [5] | [8] | [9] | [13] | [14] | [19]
inactive: all other assays above

CCCCCCCCCCO[C@@H]1O[C@H](CO)[C@@H](O)[C@H](O)[C@H]1O
inactive: [1] | [2] | [3] | [4] | [6] | [18] | [16] | [12]

CCNC(=S)NCC
not listed: [5] | [7] | [8] | [10] | [13] | [14] | [18] | [19]
inactive: all other assays above

CCCCCC(=O)O[C@]1(C(C)=O)CC[C@H]2[C@@H]3CCC4=CC(=O)CC[C@]4(C)[C@H]3CC[C@@]21C
active: [2] 13.4 µM | [4] 61.2 µM | [8] 0.476 µM | [16] 8.77 µM
not listed: [5] | [10] | [13] | [18] | [19]
inactive: all other assays above

Cc1cccc(C)c1
not listed: [5] | [7] | [9] | [10] | [13] | [14] | [15] | [18]
inactive: all other assays above

CCCO
not listed: [5] | [8] | [9] | [10] | [13] | [14] | [19]
inactive: all other assays above
